Screening results as filed in PubChem.
N-glyco inh: N-linked glycosylation inhibition. D54 ERlucT glycosylation luciferase reporter, 24 h; percent of 100 nM tunicamycin response. actives 0.23% (n = 360,000). AID 588692. reporter increase, % at 12.5 µM;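 active means mean luciferase reporter signal, scaled so untreated is 0 and the glycosylation-blocking control 100, at or above a set limit in every replicate; inconclusive means mean reaches the limit but not every replicate does; inactive means mean below the limit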;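 further: luciferase carries N-glycosylation sites so blocking glycosylation raises the light; 0% = median of neutral control wells and 100% = median of 100 nM tunicamycin wells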
MITF act: activators of MITF-driven TRPM1 promoter activity in SK-MEL-5 cells; SK-MEL-5 TRPM1-promoter luciferase, 24 h; % of positive control, neutral wells = 0; activation, % at 12.5 µM; actives 0.75% (n = 300,000); AID 588334;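 active means mean activation of at least 80% with every replicate also reaching 80%; inconclusive means mean reaches 80% but some replicate falls short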;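 further: 0% = neutral control wells and 100% = parthenolide positive control wells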
Wnt act: activates Wnt/beta-catenin signaling in a reporter cell assay; activator, plate reader; activation, % at 9.35 µM; actives 1.2% (n = 300,000); AID 743398; in the data active means activation above about 30%, passing the limit was not always enough; inconclusive means no clear call, values can overlap the other calls;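 further: 0% = neutral control wells and 100% = positive control wells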
esBAF inh: SWI/SNF esBAF complex inhibition | mouse ES cells, Bmi1-luciferase knock-in reporter, 24 h; 100% = twice the neutral-well signal | reporter increase, % at 12.5 µM | AID 602393 | actives 2% (n = 350,000); in the data active means activation above about 40%; inconclusive means no clear call, values can overlap the other calls;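 further: 0% = median of the plate's neutral control wells and 100% = double that signal; a rise in the Bmi1 reporter signal indicates esBAF inhibition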
PvdQ acylase: blocks Pseudomonas aeruginosa PvdQ acylase activity; inhibition, % at 10 µM; purified PvdQ acylase, fluorescence plate reader; actives 0.063% (n = 340,000); in the data active means inhibition above about 30%, passing the limit was not always enough; inconclusive means no clear call, values can overlap the other calls;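 further: 0% = vehicle neutral wells and 100% = reference inhibitor wells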
Vif imaging: blocks HIV Vif function; HEK293T cells, Vif self-association by quenched fluorescence, imaging, 24 h; inhibition, % at 7.49 µM; actives 0.35% (n = 340,000); AID 602346; in the data active means inhibition above about 50%, passing the limit was not always enough; inconclusive means no clear call, values can overlap the other calls; inactive means below about 31%
Active calls of the source: *; ? = inconclusive; nt = no result shown. Only some compounds are listed: those with a hit (about 2.9% of all), similar ones and a draw of the others.

SMILES	N-glyco inh	MITF act	Wnt act	esBAF inh	PvdQ acylase	Vif imaging
CCCCCCC(=O)N(O)C1CC(=O)N(c2ccc(F)cc2)C1=O (stereo not given)	78*	nt	6	nt	-7	39
COc1ccc(-c2nnc(-c3ccc(N)cc3)o2)cc1	-3	nt	53*	24	-12	?
O=[N+]([O-])c1ccc(CSc2nc3ccccc3o2)cc1	nt	97*	25	nt	9	nt
COc1cc(C2=NOC(C(=O)NCc3ccc(F)cc3)C2)cc(OC)c1OC (stereo not given)	24	-36	nt	10	10	60*
O=C(CCCn1c(=S)[nH]c2ccccc2c1=O)N1CCN(c2cccc(Cl)c2)CC1	-5	nt	nt	1	-7	107*
CO[C@@H]1CN(C)C(=O)c2cc(NC(=O)C3CC3)ccc2OC[C@H](C)NC[C@H]1C	nt	nt	nt	0	nt	nt
O=C(NC(C(=O)c1ccccc1)c1ccccc1)c1ccccc1 (stereo not given)	-3	41	-2	41*	-11	-3
CN(CCN1CCOCC1)C(=O)c1cc(COc2ccc(F)cc2Cl)on1	-1	nt	7	11	nt	-1
C[C@H](CO)N1C[C@H](C)[C@H](CN(C)Cc2ccc(C(F)(F)F)cc2)OCCCC[C@H](C)Oc2ccc(NS(=O)(=O)c3cn(C)cn3)cc2C1=O	nt	nt	nt	-11	nt	nt
COc1cc(NC(=O)c2ccccc2)ccc1NC(=O)c1cc2ccccc2o1	2	8	7	0	-14	1
CCCCN1C(=O)C(=O)NC[C@H]1Cc1cccc2ccccc12	nt	nt	1	nt	nt	nt
COc1ccc(C2CC(c3ccc4ccccc4c3OC(C)=O)=NN2C(C)=O)cc1 (stereo not given)	1	nt	58*	nt	-15	-20
CC1CN(Cc2csc(-c3ccc(Cl)cc3)n2)CC(C)O1 (stereo not given)	-3	21	3	47*	-4	-18
C[C@@H]1CN([C@@H](C)CO)C(=O)c2cc(NC(=O)Nc3ccc4c(c3)OCO4)ccc2O[C@@H](C)CCCCO[C@@H]1CN(C)S(=O)(=O)c1cn(C)cn1	nt	nt	nt	47*	nt	nt
COc1cccc(C(=O)N(C)C(C)c2nc3ccccc3s2)c1 (stereo not given)	-2	-6	-3	-3	-13	1
CC1(c2ccccc2)NC(=O)N(CC#N)C1=O (stereo not given)	0	14	36*	nt	-7	6
CC(NC(=O)CSc1n[nH]c(N)n1)c1ccccc1 (stereo not given)	2	-8	-1	7	-3	20
O/N=C/c1cn(-c2ccccc2)nc1-c1ccc2c(c1)OCCO2	3	41	21	39	8	nt
CC=Cc1ccc2n(c1=O)C[C@@H]1[C@@H](CO)[C@H](C(=O)N3CCc4ccccc4C3)[C@H]2N1Cc1ccncc1 (mixture of isomers)	nt	nt	nt	1	nt	nt
CC(=O)c1ccc(OC(C)c2nc3ccccc3s2)cc1 (stereo not given)	-1	39	6	53*	-12	17
CN(C)c1cccc(C(=O)n2cc(C(=O)c3cc(F)ccc3O)cn2)c1	-4	10	nt	52*	-9	1
CC(=O)Nc1ccc(OCc2cccc([N+](=O)[O-])c2)cc1	-1	6	59*	nt	3	-3
Cc1nc2ccc(S(=O)(=O)Nc3cc(-c4nc5cccnc5s4)ccc3C)cc2s1	2	nt	18	61*	-6	nt
COc1ccc2c(c1)CCC1C2=NN(/C(C)=C\C(C)=O)C1c1ccc(F)cc1 (stereo not given)	3	27	52*	nt	-2	2
Cc1ccc(O)c(NC(=O)CCC2CCCCC2)c1	2	84*	nt	nt	-13	15
SMILES	N-glyco inh	MITF act	Wnt act	esBAF inh	PvdQ acylase	Vif imaging
Cc1ccc2nc(Cl)c(/C=C/C(=O)c3ccco3)cc2c1	42*	nt	1	50*	-10	-12
COc1cc2ccc(-c3ccc4ccccc4n3)cc2cc1OC	0	nt	50*	nt	nt	-9
COc1ccc(Cc2nnc(NC(=O)C(C)C)s2)cc1	0	nt	5	-2	-18	-1
COc1ccc(S(=O)(=O)Nc2cccc3c2O[C@H](CN(C)S(=O)(=O)c2ccc(C)cc2)[C@H](C)CN([C@H](C)CO)C3=O)cc1	nt	nt	nt	-2	nt	nt
COc1ccccc1OCC(=O)Nc1ccc(Cl)cc1	-3	52	19	18	-9	-2
Clc1ccc2scc(CN3CCCCC3)c2c1	0	4	-9	nt	33*	3
Cc1cc(NC(=O)c2ccccc2F)ncc1NC(=O)c1cccs1	1	58	12	50*	-6	7
CC(C)c1cn(CC[C@H]2CC[C@@H](NC(=O)C3CCC3)[C@H](CO)O2)nn1	nt	nt	nt	-1	nt	nt
CC(C)C[C@@H](CSc1ccc(Br)cc1)N1CCN(C)CCC1=O	-3	81*	12	44*	-2	7
COc1ccc(-c2cc3ccc(OCC(C)=O)cc3oc2=O)cc1	-12	64	34*	18	-27	1
Cc1ccc(-c2csc(NC(=O)C3=COCCO3)n2)cc1	0	?	nt	nt	6	0
COc1ccc(NC(=O)N(C)C[C@@H]2Oc3c(NC(=O)Nc4c(C)noc4C)cccc3C(=O)N([C@H](C)CO)C[C@H]2C)cc1	nt	nt	nt	-4	nt	nt
CSc1nsc(SCC(=O)N2CCCCC2)n1	-5	52	14	51*	-12	6
Cc1cccc(NC(=O)c2ccc3c(c2)OCCO3)n1	-10	39	nt	11	37*	-10
Cn1c(=O)c(C(=O)Nc2ccccc2S(N)(=O)=O)c(O)c2ccccc21	-1	16	16	52*	-8	nt
O=C(Nc1nc2c(F)c(F)c(F)cc2s1)c1ccco1	1	?	25	53*	-11	2
CO[C@H]1CN(C)C(=O)c2cc(NC(=O)Nc3ccc(Cl)cc3)ccc2OC[C@@H](C)N(C(=O)Nc2c(C)noc2C)C[C@H]1C	nt	nt	nt	1	nt	nt
CC(=O)Nc1ccc(S(=O)(=O)C(C#N)c2nc3ccccc3nc2NCCCO)cc1 (stereo not given)	0	-3	2	4	2	6
O=C(NCCc1ccccc1)c1cccc(NC(=O)C2CCC2)c1	-3	43	7	57*	-9	-3
CO[C@H]1CN(C)C(=O)c2cc(NC(=O)C3CC3)ccc2OC[C@H](C)N(C(=O)c2cccnc2)C[C@@H]1C	nt	nt	nt	-10	nt	nt
CCOC(=O)CC(=O)CSc1nc2c(cc1C#N)CCCCC2	-6	nt	nt	52*	-10	15
Cc1c(Cl)c([N+](=O)[O-])nn1Cc1ccc(C(=O)Nc2ccc(Cl)cn2)o1	-1	-1	nt	nt	-14	6
Cc1ccccc1C1=NC(c2ccc(F)cc2F)ON1 (stereo not given)	3	61	nt	48*	-13	14
COC(=O)c1ccc(C(=O)Nc2ccc(C(C)C)cc2N)cc1	3	68	nt	47*	7	-2
CCOC(=O)c1ccc(S(=O)(=O)NCCNCc2ccccc2)cc1	-3	2	39*	-4	1	3
CC(C)NC(=O)Nc1ccc2c(c1)C(=O)N([C@@H](C)CO)C[C@H](C)[C@H](CN(C)C(=O)C1CCCCC1)OCCCC[C@@H](C)O2	nt	nt	nt	-7	nt	nt
